Screens as filed in PubChem BioAssay.
Only some compounds are listed: those with a hit (about 3.1% of all), similar ones and a draw of the others.
HSP90 refold inh = HSP90 refolding inhibition in rabbit reticulocyte lysate | luciferase refolding luminescence, 3 h | inhibition, % at 5.6 µM | hit rate 0.91% among 290,000;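 active means inhibition above the screen-wide mean plus 3 SD, computed separately per campaign, cut at about 16% in these data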;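 further: 0% = DMSO wells and 100% = 60 µM geldanamycin wells; inhibitors lower the luminescence because luciferase stays unfolded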
ARNT-TACC3 inh = disruptors of human ARNT/TACC3 interaction | hit rate 0.66% among 390,000 | inhibition, % at 9.99 µM | Q9Y6A5 | AlphaScreen His-ARNT PAS-B/GST-TACC3 binding, luminescence; TACC3 fragment carries E629A point mutation;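 active means mean inhibition of replicates at least 50% and at least half of replicates each reaching 50%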;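 further: 0% = complete ARNT plus TACC3 wells and 100% = ARNT alone without TACC3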
HSF1 inh = HSF1 inhibition; NIH3T3-HGL HSE-luciferase, MG132-induced, luminescence 8 h; hits give low values; activity change, negative = inhibition, % at 7.5 µM (by protocol); hit rate 0.77% among 300,000;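 active means more than half of replicate wells show activity change below -50%, luminescence cut by over half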;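 further: luciferase reports HSF-1 transcriptional activity via heat shock element; 0% = median of DMSO wells and -100% = zero luminescence signal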
HIF act = HIF pathway transcriptional activation; U2OS HRE-luciferase reporter, luminescence; normalized: DMSO 0%, desferrioxamine 100%; activation, % at 7.5 µM (by protocol); hit rate 0.32% among 300,000; AID 1910;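 active means mean activation of at least 10% of the iron chelator positive control signal, with at least half of replicates also reaching 10%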
HSF-1 act = increases HSF-1 driven luciferase reporter signal; NIH3T3-HGL HSF-1 luciferase reporter, MG132, 8 h; 100% = twice DMSO control signal; activation, % at 9 µM; hit rate 1.7% among 300,000;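 active means mean replicate activation of at least 50% with a set share of replicates each reaching 50%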;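 further: 0% = median of the neutral control wells and 100% = twice that signal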
An asterisk follows results filed as active; · = no result given.

SMILES	HSP90 refold inh	ARNT-TACC3 inh	HSF1 inh	HIF act	HSF-1 act
COc1ccc(NC(=O)Nc2ccc3c(c2)CC(=O)N([C@@H](C)CO)C[C@@H](C)[C@H](CN(C)C(=O)Nc2ccc4c(c2)OCO4)O3)cc1	·	-6	·	·	·
CN1CCN(C(=O)C[C@@H]2CC[C@@H]3[C@@H](COc4ccc(NC(=O)C5CCCCC5)cc4C(=O)N3C)O2)CC1	·	-16	·	·	·
CCCc1cc(N2CCOCC2)n2ncc(-c3ccccc3)c2n1	17*	-50	-16	-44	-3
C[C@@H]1CN([C@H](C)CO)C(=O)c2cc(NS(=O)(=O)c3cn(C)cn3)ccc2O[C@@H](C)CCCCO[C@H]1CN(C)Cc1ccccc1	·	-15	·	·	·
CN(C)S(=O)(=O)c1cccc(NC(=O)COC(=O)/C=C/c2ccc(Br)o2)c1	-2	0	5	0	3
Cc1cccc(NC(=S)N(CCN(C)C)C(C)c2cccnc2)c1 (stereo not given)	5	1	23	0	60*
C[C@H](CO)N1C[C@H](C)[C@@H](CN(C)Cc2ccc(Cl)c(Cl)c2)Oc2ccc(NS(=O)(=O)c3ccc(Cl)cc3)cc2C1=O	·	2	·	·	·
CCOc1ccc2nc(NC(=O)Nc3cccs3)sc2c1	-4	6	50	2	80*
CC(C)NC(=O)N(C)C[C@H]1OCCCC[C@@H](C)Oc2ccc(NC(=O)c3ccccc3)cc2C(=O)N([C@@H](C)CO)C[C@@H]1C	·	-17	·	·	·
O=C(NCCN1CCN(c2ccccc2F)CC1)c1ccc2nc3ccccc3c(=O)n2c1	-3	48*	-7	1	5
C[C@H](CO)N1C[C@H](C)[C@@H](CN(C)Cc2ccc3c(c2)OCO3)Oc2ccc(NC(=O)Nc3ccc(C(F)(F)F)cc3)cc2CC1=O	·	7	·	·	·
COc1ccc(-n2nnc3c(SCC(=O)N4CCCc5ccccc54)ncnc32)cc1	·	-3	30	0	57*
Nc1nonc1-n1nnc(C(=O)N/N=C/c2ccccn2)c1CNc1ccccc1	1	47*	-3	0	5
O=C(CC(F)(F)F)N1C[C@H]2[C@@H](c3ccccc31)[C@@H](CO)N2CC1CCCCC1	·	-7	·	·	·
COc1ccccc1CNC(=O)N1CCN(c2ccccc2C)CC1	0	2	-72*	0	-78
COc1ccc(-c2cnc3c(c2)C(=O)N([C@@H](C)CO)C[C@H](C)[C@@H](CN(C)Cc2ccc(C(=O)O)cc2)O3)cc1	·	-1	·	·	·
O=C(C[C@@H]1CC[C@@H]2[C@H](COC[C@@H](O)CN2Cc2cccc(-c3ccncc3)c2)O1)N1CCOCC1	·	-6	·	·	·
Cn1c(-c2ccc3c(c2)OCO3)cnc1N	0	54*	2	1	-7
CCN1C(=O)/C(=C\c2ccc3c(c2)OCO3)C(C(=O)OC)=C1C	0	-1	26	-2	63*
Cc1ccc(-n2cc3c(=O)n(C)c(=O)n(C)c3c2)cc1C	2	-1	-16	1	-18
COC(=O)c1ccc(NC(=O)c2ccc(F)cc2)o1	1	-5	0	0	0
C[C@@H]1CN([C@@H](C)CO)S(=O)(=O)c2ccc(-c3ccccc3F)cc2O[C@H]1CN(C)Cc1cccnc1	·	-6	·	·	·
Cc1ccc(COc2ccc(C)nc2[N+](=O)[O-])cc1	13	-9	30	1	75*
CCOc1cccc(C(=O)Nc2cccc(C(C)=O)c2)c1	0	·	42	1	45
O=Nc1c(-c2ccccc2)[nH]n(-c2ccccc2)c1=O	8	·	65	-2	98*
SMILES	HSP90 refold inh	ARNT-TACC3 inh	HSF1 inh	HIF act	HSF-1 act
Nc1nnnn1CC(=O)N/N=C/c1cccs1	-4	-8	2	0	21
Cc1csc(N/N=C/c2ccc([N+](=O)[O-])cc2)n1	4	2	-5	1	-11
Cc1ccccc1-n1c(C)nc2ccccc21	-3	7	-53*	0	-61
COc1cc(C2NC(=O)NC(C)=C2C(=O)OC2CCCCC2)cc(Cl)c1O (stereo not given)	2	·	38	0	62*
COc1ccccc1S(=O)(=O)N[C@@H]1CC[C@H](CCNC(=O)C2CCCC2)O[C@@H]1CO	·	-2	·	·	·
O=C(O)c1ccc(Nc2nc(-c3cc4ccccc4oc3=O)cs2)cc1O	-2	·	22	3	65*
S=C(NCCSCc1ccc(Cl)cc1Cl)Nc1ccccc1	0	-4	35	-1	52*
Cc1noc2ncnc(Sc3ccc(Br)cc3)c12	4	-5	129	5	153*
COc1ccccc1CCC(=O)OCC(=O)Nc1c(Br)cc(C)cc1Br	4	-7	18	0	61*
O=C(N/N=C/c1ccccn1)c1cc(-c2ccncc2)nc2ccccc12	-6	68*	-10	-1	-3
Oc1c(Cl)cc(Cl)cc1C=Nc1cc(C(F)(F)F)ccc1N1CCc2ccccc2C1	14	-3	37	3	70*
CNC(=O)C[C@@H]1CC[C@H]2[C@@H](COc3ccc(NC(=O)c4ccccc4Cl)cc3C(=O)N2C)O1	·	1	·	·	·
S=c1[nH]nc(-c2ccccc2)n1/N=C/c1ccc(-c2ccccc2Cl)o1	-2	1	86	0	151*
COc1cc2cc(NC(C)=O)cc(NCc3ccccc3)c2cc1OC	-3	20	28	-1	66*
CC(C)c1ccc(NC(=O)N(CCc2nc3ccccc3[nH]2)C2CCCC2)cc1	3	-5	-61*	-4	-60
COCC(=O)Nc1ccc2c(c1)C(=O)N(C)C[C@@H](OC)[C@@H](C)CN(Cc1ccccc1)[C@@H](C)CO2	·	11	·	·	·
CC1=Nn2c(nnc2-c2ccccc2F)SC1	2	3	1	0	1
O=C(COC(=O)C1CCN(S(=O)(=O)c2cccc3cccnc23)CC1)c1ccc([N+](=O)[O-])cc1	2	-2	61	0	107*
Cc1ccc(S(=O)(=O)N(CC(=O)NCc2cccnc2)c2ccc(F)cc2)cc1	2	-1	-1	0	15
COC(=O)c1ccc(NC(=O)c2ccc(NS(=O)(=O)c3cccc4cccnc34)cc2)cc1	17*	0	2	0	1
C[C@H]1CN([C@@H](C)CO)C(=O)c2cc(-c3cncnc3)cnc2O[C@H]1CN(C)C(=O)Cc1ccccc1	·	-6	·	·	·
Cc1ccccc1NC(=O)CSc1nn2c(=O)c(C)nnc2s1	-5	51*	-7	0	-4
COc1ccc(C(=O)N/N=C/c2c(CO)cnc(C)c2O)cc1	1	72*	-4	0	-5
CCn1ncc(Br)c1C(=O)Nc1ccc(C(C)C)cc1	1	14	25	-18	59*
